Results taken from PubChem BioAssay (NCATS).
Values joined by “and” are separate entries in the source; they are usually repeats but may differ in a detail not shown here. Identical values can stand only once. Inconclusive results are not listed. Active and inactive are the calls of the source. Unless noted, calls come from the whole dose curve; as a rule, active = well fitted curve in the direction sought with a large enough effect; inconclusive = small, poorly fitted or top-dose-only effect, or another doubt; inactive = no such curve, though single readings can be large; an effect the other way counts as inactive or inconclusive.

Legend:
[1] = Cell Viability - N2a (AID 540); details: N2a mouse neuroblastoma cell viability; activity change, negative = cytotoxicity: at 92.2 µM (top of the series);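 note: cells exposed to compound for 40 h at 37 °C; nearly all actives have a fitted effect of over 45% in size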; note: potency is the fitted concentration of half-maximal effect;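 for activity change, negative = cytotoxicity: plate controls were DMSO alone for no effect and tamoxifen control for full effect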
Procedure, shortened: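 Cytotoxicity was scored as loss of cellular ATP in N2a cells, a mouse neuroblastoma line. Compounds are applied in a qHTS concentration series for 40 hr at 37 °C.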

[2] = Cell Viability - NIH 3T3 (AID 541); details: NIH 3T3 cell viability, qHTS; activity change, negative = cytotoxicity: at 92.2 µM (top of the series);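 note: cells exposed to compound for 40 hours; nearly all actives have a fitted effect of over 25% in size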; note: potency is the fitted concentration of half-maximal effect;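 for activity change, negative = cytotoxicity: plate controls were DMSO alone for no effect and tamoxifen positive control for full effect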
Procedure, shortened: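 Cells seeded at 1000/well, rested 5 hr at 37 °C, then dosed and incubated 40 hr at 37 °C. CellTiter-Glo added, 20 min room temperature, luminescence read. AC50 by Hill fit.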

[3] = Cell Viability - HUV-EC-C (AID 542);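 note: cells exposed to compound for 40 hours; nearly all actives have a fitted effect of over 35% in size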; note: potency is the fitted concentration of half-maximal effect; for activity change, negative = cytotoxicity: % is set by controls: 0 for no effect and ±100 for the full control effect
Procedure, shortened: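 Cells were seeded at 1000 per well and incubated 5 hr at 37 °C before compound addition. After 40 hr at 37 °C, CellTiter-Glo reagent was added for 20 min and luminescence read. AC50 values came from Hill-equation modelling.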

[4] = Cell Viability - SH-SY5Y (AID 544); details: SH-SY5Y neuroblastoma cell viability; viability change, negative = cytotoxic: at 92.2 µM (top of the series);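 note: cells exposed to compound for 40 hours; nearly all actives have a fitted effect of over 55% in size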; note: potency is the fitted concentration of half-maximal effect
Procedure, shortened: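 Cells were plated at 1500 per well and allowed 5 hr at 37 °C. Compounds were added across a concentration range and incubated 40 hr at 37 °C. CellTiter-Glo was added for 20 min at room temperature before luminescence reading.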

[5] = Cellular Toxicity (caspase-3) HepG2 (AID 654);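 note: cells exposed to compound for 16 hours before reading; 0% = DMSO alone and 100% = caspase signal from 100 µM tamoxifen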
Procedure, shortened: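 Caspase 3/7 activation in HepG2 is measured as rising luminescence after a 16 hr treatment at 37 °C. Values are scaled between DMSO basal and 100 uM tamoxifen, and AC50 is fitted with the Hill equation.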

[6] = Cellular Toxicity (caspase-3) SHSY5Y (AID 657);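 note: cells exposed to compound for 16 hours at 37 °C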; note: potency is the fitted concentration of half-maximal effect
Procedure, shortened: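 Readout: caspase-cleaved peptide-aminoluciferin substrate driving luciferase light in SH-SY5Y neuroblastoma cells after 16 h treatment. Response normalized to DMSO and 10 uM staurosporine controls.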

[7] = Cellular Toxicity (caspase-3) BJ (AID 658);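 note: cells exposed to compound for 16 hours; 0% = DMSO basal and 100% = 10 µM staurosporine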
Procedure, shortened: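 Caspase-Glo 3/7 luminescence, read 1 hr after reagent at room temperature, in normal BJ fibroblasts exposed 16 hours at 37 °C. AC50 values from Hill-equation concentration-response, scaled between DMSO basal and 10 uM staurosporine as 100%.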

[8] = Cellular Toxicity (caspase-3) Mesangial (AID 660); details: Potency: caspase-3 activation;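 note: combined caspase 3 and 7 activity read by Caspase-Glo luminescence; cells exposed to compound for 16 h before the caspase read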; note: potency is the fitted concentration of half-maximal effect
Procedure, shortened: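 Seed cells derived from normal human renal glomeruli, incubate 5 h, add compounds across concentrations and incubate 16 h at 37 °C. Caspase 3/7 activation is then quantified by luciferase light, with AC50 derived by Hill modeling.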

[9] = Cellular Toxicity (caspase-3) SK-N-SH (AID 661);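 note: cells exposed to compound for 16 hours; 0% = DMSO basal and 100% = 10 µM staurosporine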
Procedure, shortened: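 Cells were seeded and incubated 5 hr at 37 °C, dosed with compound over a concentration range for 16 hr, then given Caspase-Glo 3/7 reagent for 1 hr at room temperature before luminescence reading.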

[10] = Cellular Toxicity (caspase-3) Hek293 (AID 664); details: HEK293 caspase-3 activation, DMSO = 0%, 100 µM tamoxifen = 100%; at 92.2 µM (top of the series);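 note: cells exposed to compound for 16 h at 37 °C before readout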
Procedure, shortened: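 qHTS, HEK293 (human embryonic kidney), 16 h cpd exposure in complete medium. Caspase-3/7 activation = luminescence increase; normalized to DMSO/100 uM tamoxifen; Hill-fit AC50.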

[11] = Cellular Toxicity (caspase-3) NIH 3T3 (AID 666);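 note: caspase signal read after 16 h compound exposure; 0% = DMSO basal and 100% = 100 µM tamoxifen stimulation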
Procedure, shortened: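 Cells were plated at 1000 per well and incubated 5 hr at 37°C, then compound was added for 16 hr. Caspase-Glo 3/7 reagent followed for 20 min at room temperature before luminescence was read.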

[12] = Cell Viability - LYMP1-002 - Assay at 16 hr (AID 948); note: potency is the fitted concentration of half-maximal effect;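 for activity change, negative = cytotoxicity: 0% = DMSO alone and full effect = 92 µM tetraoctylammonium bromide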
Procedure, shortened: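 In this qHTS, lymphoblastoid LYMP1-002 cells (human) receive compounds for 16 hr at 37 C. Viability is taken from CellTiter-Glo ATP luminescence, and AC50 derives from standard Hill fits.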

[13] = Cell Viability - LYMP1-003 - Assay at 40 hr (AID 964); note: nearly all actives have a fitted effect of over 60% in size; note: potency is the fitted concentration of half-maximal effect
Procedure, shortened: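 Luminescent ATP signal (CellTiter-Glo) served as the viability read-out after 40 hr compound treatment of human lymphoblastoid LYMP1-003 cells at 37 C. Decreases in ATP were fitted with the Hill equation to give AC50.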

[14] = Cell Viability - LYMP2-019 (AID 973);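 note: cells exposed to compound for 24 h at 37 °C; nearly all actives have a fitted effect of over 55% in size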; note: potency is the fitted concentration of half-maximal effect;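 for activity change, negative = cytotoxicity: 0% = DMSO alone and full effect = 92 µM tetraoctylammonium bromide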
Procedure, shortened: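 Cytotoxicity is scored as a concentration-dependent drop in cellular ATP after cells (2500/well) receive compound for 24 hr at 37 C. Tetraoctylammonium bromide serves as positive control.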

[15] = Cell Viability - LYMP2-023 (AID 975);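 note: cells exposed to compound for 24 hours at 37 °C; nearly all actives have a fitted effect of over 55% in size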; note: potency is the fitted concentration of half-maximal effect;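 for activity change, negative = cytotoxicity: cellular ATP measured by luciferase luminescence as viability proxy; plate controls were DMSO only for no effect and 92 µM tetraoctylammonium bromide control for full effect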
Procedure, shortened: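 Steps: seed 2500 human lymphoblastoid cells per well, incubate 5 hr at 37 C, add compound for 24 hr at 37 C, add CellTiter-Glo, hold 30 min at room temperature, read luminescence. AC50 derived by Hill modelling.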

[16] = Cell Viability - LYMP2-016 (AID 984);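 note: cells exposed to compound for 24 hours at 37 °C; nearly all actives have a fitted effect of over 55% in size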; for activity change, negative = cytotoxicity: % is set by controls: 0 for no effect and ±100 for the full control effect
Procedure, shortened: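 Concentration-dependent ATP depletion measured in LYMP2-016 lymphoblastoid cells, 24 h, 37 C; luciferase-based luminescent detection; Hill-equation AC50.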

[17] = Cell Viability - LYMP2-018 (AID 985);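 note: compound exposure lasted 24 hr at 37 °C; nearly all actives have a fitted effect of over 50% in size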;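 for activity change, negative = cytotoxicity: plate controls were DMSO only for no effect and tetraoctylammonium bromide at 92 µM for full effect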
Procedure, shortened: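 Seed 2500 lymphoblastoid cells per well, incubate 5 hr at 37 C, add compound and incubate 24 hr at 37 C, add CellTiter-Glo, wait 30 min at room temperature, then read luminescence.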

[18] = Cell Viability - LYMP1-002 - Assay at 40 hr (AID 994); note: nearly all actives have a fitted effect of over 60% in size; note: potency is the fitted concentration of half-maximal effect;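 for viability change, negative = cytotoxic: 0% = DMSO only and full inhibition = 92 µM tetraoctylammonium bromide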
Procedure, shortened: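 Cells are plated at 2500 per well and rested 5 hr at 37 C. Compounds are added and incubated 40 hr at 37 C. CellTiter-Glo reagent is added for 30 min at room temperature before luminescence is read.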

[19] = qHTS assay for small molecule agonists of the antioxidant response element (ARE) signaling pathway measured by Nrf2-dependant transcriptional activity (AID 720636; active = well fitted curve in the direction sought with a large enough effect in the repeat runs; an effect the other way counts as inactive or inconclusive; note: potency is the fitted concentration of half-maximal effect;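 for activation: HepG2 cells with an ARE-driven luciferase reporter; % of control where 0% means no effect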)
Procedure, shortened: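 HepG2 ARE-luc reporter line, 1% dialyzed FBS; 6 hr attachment at 37 C, compound pinned in, 16 hr at 37 C/5% CO2; ONE-Glo, 30 min RT, luminescence read.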

[20] = qHTS assay for cell viability of the p53RE-bla HCT-116 cell line (AID 743292); note: nearly all actives have a fitted effect of over 55% in size; for activity change, negative = cytotoxicity: % is set by controls: 0 for no effect and ±100 for the full control effect
Procedure, shortened: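 Luminescent ATP quantitation (CellTiter-Glo) served as the viability read-out; reagent was added after 16 h compound exposure at 37 C and read after 30 min at room temperature. Cells: p53RE-bla HCT-116, 4,000 per well.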

c1ccc2cc3c(cc2c1)-c1cccc2cccc-3c12
active: Potency [19] 9.44 µM and 8.63 µM
inactive: activity change, negative = cytotoxicity [1] -2.25% | Potency [2] | Potency [3] | Potency [4] | outcome [5] | Potency [6] | outcome [7] | Potency [8] | outcome [9] | caspase-3 activation [10] -1.28% | outcome [11] | Potency [12] | Potency [13] | Potency [14] | Potency [15] | Potency [16] | Potency [17] | Potency [18] | Potency [20]

O=[N+]([O-])c1ccccc1Cl
inactive: Potency [19]

Clc1ccc(C(c2ccc(Cl)cc2)C(Cl)Cl)cc1
inactive: Potency [2] | Potency [3] | outcome [5] | outcome [7] | outcome [9] | outcome [11] | Potency [14] | Potency [15] | Potency [16] | Potency [17] | Potency [19]
active: activity change, negative = cytotoxicity [1] -102% | Potency [4] 31.6 µM | Potency [6] 50.1 µM | Potency [8] 31.6 µM | caspase-3 activation [10] 127% | Potency [13] 79.4 µM | Potency [18] 50.1 µM

N#CSCSC#N
inactive: outcome [5] | outcome [7] | Potency [8] | caspase-3 activation [10] -10.2% | outcome [11] | Potency [19]
active: Potency [1] 25.1 µM | Potency [2] 10 µM | Potency [3] 25.1 µM | Potency [4] 1 µM | Potency [12] 31.6 µM | Potency [13] 39.8 µM | Potency [14] 5.01 µM | Potency [15] 6.31 µM | Potency [16] 7.94 µM | Potency [17] 7.94 µM | Potency [18] 31.6 µM | Potency [20] 50.1 µM

COP(=O)(OC)O/C(=C\Cl)c1cc(Cl)c(Cl)cc1Cl
active: viability change, negative = cytotoxic [4] -89.6%
inactive: outcome [5] | outcome [7] | Potency [8] | outcome [9] | caspase-3 activation [10] -4.53% | outcome [11] | Potency [12] | Potency [13] | Potency [14] | Potency [15] | Potency [16] | Potency [18] | Potency [20]

O=[N+]([O-])C(Br)Br
active: activity change, negative = cytotoxicity [1] -119% | Potency [2] 31.6 µM | viability change, negative = cytotoxic [4] -98.3% | Potency [14] 10 µM | Potency [15] 12.6 µM | Potency [16] 15.8 µM | Potency [17] 12.6 µM
inactive: Potency [3] | outcome [5] | Potency [6] | outcome [7] | Potency [8] | outcome [9] | caspase-3 activation [10] -9.23% | outcome [11] | Potency [12] | Potency [13] | Potency [18] | Potency [20]

FC(F)(F)c1ccc(Cl)cc1
inactive: activity change, negative = cytotoxicity [1] 6.85% | Potency [2] | Potency [3] | Potency [4] | outcome [5] | Potency [6] | outcome [7] | Potency [8] | outcome [9] | caspase-3 activation [10] 3.4% | outcome [11] | Potency [12] | Potency [13] | Potency [14] | Potency [15] | Potency [16] | Potency [17] | Potency [18] | Potency [19] | Potency [20]

Cc1ccc2ccccc2c1C
inactive: Potency [19]

O=[N+]([O-])c1cc(C(F)(F)F)cc([N+](=O)[O-])c1Cl
active: activity change, negative = cytotoxicity [2] -150% | Potency [14] 31.6 µM | Potency [15] 39.8 µM | Potency [16] 31.6 µM | Potency [17] 31.6 µM
inactive: Potency [3] | Potency [6] | Potency [8] | caspase-3 activation [10] -11.2% | outcome [11] | Potency [12] | Potency [13] | Potency [18] | Potency [19] | Potency [20]

Cc1ccc(O)cc1C
inactive: Potency [19]

CN(C)c1ccc(N=O)cc1
inactive: Potency [3] | outcome [5] | Potency [6] | outcome [7] | Potency [8] | outcome [9] | caspase-3 activation [10] 9.09% | outcome [11] | Potency [20]
active: Potency [1] 31.6 µM | Potency [2] 12.6 µM | Potency [4] 1.26 µM | Potency [12] 7.94 µM | Potency [13] 3.98 µM | Potency [14] 1 µM | Potency [15] 1.26 µM | Potency [16] 1.58 µM | Potency [17] 1.26 µM | Potency [18] 6.31 µM | Potency [19] 26.6 µM

[Cd+2].[Cl-].[Cl-]
inactive: Potency [3] | outcome [5] | Potency [6] | outcome [7] | Potency [8] | outcome [9] | caspase-3 activation [10] 1.43% | outcome [11] | Potency [16] | Potency [17] | Potency [20]
active: activity change, negative = cytotoxicity [1] -109% | activity change, negative = cytotoxicity [2] -132% | Potency [13] 15.8 µM | Potency [19] 0.841 µM

OC(c1ccc(Cl)cc1)(c1ccc(Cl)cc1)C(Cl)(Cl)Cl
inactive: Potency [2] | Potency [3] | Potency [4] | outcome [5] | Potency [6] | outcome [7] | Potency [8] | outcome [11] | Potency [12] | Potency [13] | Potency [14] | Potency [15] | Potency [16] | Potency [17] | Potency [18] | Potency [19]
active: activity change, negative = cytotoxicity [1] -118% | Potency [20] 50.1 µM

C#CCO
inactive: activity change, negative = cytotoxicity [1] -2.19% | Potency [2] | Potency [3] | Potency [4] | outcome [5] | Potency [6] | outcome [7] | Potency [8] | outcome [9] | caspase-3 activation [10] 1.98% | outcome [11] | Potency [12] | Potency [13] | Potency [14] | Potency [15] | Potency [16] | Potency [17] | Potency [18] | Potency [19] | Potency [20]
